# Active and inactive are the calls of the source.
# Tests used:
# [1] = anti-His antibody binders, primary screen, artefact control for SMM control protein annotation, biochemical, small-molecule microarray, 635 nm fluorescence (AID 1128); conditions: anti-His Alexa647 antibody binding, higher = more signal;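 note: score merges feature fluorescence with signal-to-noise for each printed compound spot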
# [2] = test system: Human papillomavirus type 1a E7 protein (residues 1-88); test: HPV1a E7 small-molecule binders, primary screen, biochemical, small-molecule microarray, residues 1-88, 635 nm (AID 1129); conditions: small-molecule microarray binding, fluorescence 635 nm; higher = more signal
# [3] = molecular target: Focal adhesion kinase 1 (Homo sapiens) (UniProt Q05397); test: small-molecule microarray binders of FAK, primary screen, biochemical, 635/667 nm fluorescence, BSA, DTT (AID 1130); conditions: PTK2 binding, 635 nm fluorescence, higher = more signal;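 note: composite of spot emission at 667 nm and signal to noise over triplicate slides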
# [4] = test system: Fibrinogen (Alexa647-labelled); test: fibrinogen binders on compound microarrays, profiling panel, artefact control for SMM control-protein annotation, biochemical, small-molecule microarray, 635/667 nm fluorescence (AID 1131); conditions: fibrinogen-A647 binding fluorescence, higher = more signal;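 note: z-score merges 667 nm fluorescence with per-spot signal-to-noise over triplicate slides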
# [5] = molecular target: Follistatin (Homo sapiens) (UniProt P19883); test: follistatin binders on small-molecule microarrays, primary screen, biochemical, small-molecule microarray, 635/667 nm fluorescence (AID 1132); conditions: FST binding, 635 nm fluorescence, higher = more signal
# [6] = molecular target: Fibroblast growth factor 2 (Homo sapiens) (UniProt P09038); test: FGF2 binders on small-molecule microarrays, primary screen, biochemical, small-molecule microarray, 635/667 nm fluorescence (AID 1133); conditions: small-molecule microarray binding, FGF2, fluorescence 635/667; higher = more signal
# [7] = mitochondrial membrane potential change in A549 cells, profiling panel, cell-based, JC-1 fluorescence, basal, 24 h, 100 nL (AID 1138); conditions: higher = more signal;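 note: A549 lung adenocarcinoma cells under basal conditions with no added stimulus; test concentration not given here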
# [8] = test system: Lefty1; test: Lefty1 binders on small-molecule microarrays, primary screen, biochemical, small-molecule microarray, 635/667 nm fluorescence (AID 1139); conditions: small-molecule microarray binding, fluorescence 635/667; higher = more signal
# [9] = test system: wheat germ agglutinin (Triticum aestivum), Alexa647-labelled; test: wheat germ agglutinin binders on compound microarrays, profiling panel, artefact control for SMM control-protein annotation, biochemical, small-molecule microarray, 635/667 nm fluorescence (AID 1140); conditions: WGA-A647 binding, 635 nm fluorescence, higher = more signal;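 note: score merges 667 nm feature emission with signal to noise over triplicate slides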
# [10] = molecular target: Luciferin 4-monooxygenase (Photinus pyralis) (UniProt P08659); test: firefly luciferase enzyme inhibitors, primary screen, biochemical, luminescence, purified enzyme, 2006 set (AID 1141); conditions: SteadyGlo luminescence, 30 min, higher = more signal, called active from +8 up or from −8 down;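 note: cell-free assay with purified firefly luciferase at 100 ng per well in PBS; test concentration not given here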
# Luciferin 4-monooxygenase (Photinus pyralis), sequence (P08659 whole entry, looked up): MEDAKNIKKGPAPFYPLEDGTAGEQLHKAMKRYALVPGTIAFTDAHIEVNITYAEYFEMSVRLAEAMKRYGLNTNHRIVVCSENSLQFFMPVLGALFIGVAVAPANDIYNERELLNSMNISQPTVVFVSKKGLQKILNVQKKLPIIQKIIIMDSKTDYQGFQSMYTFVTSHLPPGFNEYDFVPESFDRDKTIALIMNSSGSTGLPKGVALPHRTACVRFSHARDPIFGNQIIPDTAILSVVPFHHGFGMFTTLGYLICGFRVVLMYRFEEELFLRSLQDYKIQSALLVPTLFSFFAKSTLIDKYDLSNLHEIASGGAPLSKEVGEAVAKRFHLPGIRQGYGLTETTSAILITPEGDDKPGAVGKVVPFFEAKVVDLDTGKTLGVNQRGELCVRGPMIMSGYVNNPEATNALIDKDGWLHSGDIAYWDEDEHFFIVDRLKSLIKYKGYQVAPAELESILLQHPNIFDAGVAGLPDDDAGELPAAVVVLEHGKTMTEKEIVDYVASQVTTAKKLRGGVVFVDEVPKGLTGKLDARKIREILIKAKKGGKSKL
# Follistatin (Homo sapiens), sequence (P19883 whole entry, looked up): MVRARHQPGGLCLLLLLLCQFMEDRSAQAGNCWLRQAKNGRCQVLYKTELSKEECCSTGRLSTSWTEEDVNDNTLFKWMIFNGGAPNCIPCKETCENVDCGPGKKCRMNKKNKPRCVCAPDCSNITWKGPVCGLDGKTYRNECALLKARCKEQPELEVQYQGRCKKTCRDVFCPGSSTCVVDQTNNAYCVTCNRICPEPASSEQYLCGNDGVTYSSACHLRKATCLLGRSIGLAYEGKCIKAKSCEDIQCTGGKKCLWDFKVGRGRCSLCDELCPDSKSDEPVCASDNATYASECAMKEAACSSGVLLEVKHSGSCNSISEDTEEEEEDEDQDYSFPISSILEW
# Fibroblast growth factor 2 (Homo sapiens), sequence (P09038 whole entry, looked up): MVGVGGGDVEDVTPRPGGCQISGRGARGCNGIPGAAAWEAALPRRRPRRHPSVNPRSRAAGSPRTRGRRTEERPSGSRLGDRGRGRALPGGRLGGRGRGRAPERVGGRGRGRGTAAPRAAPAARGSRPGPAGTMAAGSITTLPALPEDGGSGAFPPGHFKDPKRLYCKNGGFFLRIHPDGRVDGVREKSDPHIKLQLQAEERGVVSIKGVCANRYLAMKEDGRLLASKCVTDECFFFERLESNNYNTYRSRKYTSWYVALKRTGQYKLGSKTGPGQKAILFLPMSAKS
# Focal adhesion kinase 1 (Homo sapiens), sequence (Q05397 whole entry, looked up): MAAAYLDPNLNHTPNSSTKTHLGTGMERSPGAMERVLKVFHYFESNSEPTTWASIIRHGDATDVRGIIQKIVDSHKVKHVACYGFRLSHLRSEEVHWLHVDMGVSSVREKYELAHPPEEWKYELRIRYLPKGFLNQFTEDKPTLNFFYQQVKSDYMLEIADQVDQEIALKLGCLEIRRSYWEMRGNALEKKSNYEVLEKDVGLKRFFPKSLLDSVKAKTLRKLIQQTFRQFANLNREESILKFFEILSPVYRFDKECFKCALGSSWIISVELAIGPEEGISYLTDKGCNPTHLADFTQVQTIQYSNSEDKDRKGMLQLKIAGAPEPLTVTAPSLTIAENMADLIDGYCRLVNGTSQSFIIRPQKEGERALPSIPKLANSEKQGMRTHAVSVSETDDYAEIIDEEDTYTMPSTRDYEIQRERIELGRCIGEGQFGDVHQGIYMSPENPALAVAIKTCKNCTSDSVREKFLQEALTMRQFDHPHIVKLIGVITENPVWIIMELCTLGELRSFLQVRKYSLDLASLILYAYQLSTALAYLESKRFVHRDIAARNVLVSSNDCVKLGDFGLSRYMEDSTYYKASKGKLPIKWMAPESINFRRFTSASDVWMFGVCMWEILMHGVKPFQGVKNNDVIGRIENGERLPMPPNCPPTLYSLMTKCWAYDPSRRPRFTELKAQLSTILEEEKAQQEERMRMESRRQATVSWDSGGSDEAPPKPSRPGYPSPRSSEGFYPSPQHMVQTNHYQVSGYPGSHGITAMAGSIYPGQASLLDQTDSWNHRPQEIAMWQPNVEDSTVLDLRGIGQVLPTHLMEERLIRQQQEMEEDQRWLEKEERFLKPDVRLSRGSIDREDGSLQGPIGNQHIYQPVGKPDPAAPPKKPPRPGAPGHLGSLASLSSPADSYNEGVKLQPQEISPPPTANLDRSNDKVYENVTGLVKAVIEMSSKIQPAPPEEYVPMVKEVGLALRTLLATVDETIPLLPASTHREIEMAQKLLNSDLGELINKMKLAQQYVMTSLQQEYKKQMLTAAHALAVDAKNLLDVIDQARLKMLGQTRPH
SMILES,composite z-score [1],composite z-score [2],composite z-score [3],composite z-score [4],composite z-score [5],composite z-score [6],z-score [7],composite z-score [8],composite z-score [9],z-score [10]
CCCNC(=O)[C@@H]1c2ccccc2C(=O)N(Cc2ccccc2OC)[C@H]1c1ccc(CO)cc1,2.08,1.22,0.609,0.937,0.98,1.06,1.53,0.482,0.712,-0.452 (inactive)
CN(C)C(=O)[C@]1(Cc2ccccc2)N=C(c2ccc(OCCCO)cc2)O[C@@H]1c1ccccc1N=[N+]=[N-],2.47,1.2,0.203,0.96,1.33,1.63,0.702,0.244,0.702,-5.05 (inactive)
[N-]=[N+]=Nc1ccccc1C[C@]1(C(=O)N2CCCCC2)COC(c2ccc(OCCCO)cc2)=N1,1.33,1.15,0.65,1.01,0.601,-0.0446,0.124,0.308,0.523,-6.97 (inactive)
CC(C)[Si](C#CCCCC#N)(O[C@H](c1ccccc1)c1cn(Cc2cccc(Cl)c2)nn1)C(C)C,0.822,0.953,-0.213,0.902,1.13,0.955,5.27,0.764,0.276,-0.513 (inactive)
COCCCNC(=O)[C@@]1(Cc2ccccc2CN=[N+]=[N-])N=C(c2ccc(OCCCO)cc2)O[C@H]1c1ccccc1CN=[N+]=[N-],2.03,1.19,0.125,0.922,0.63,-0.263,-0.556,0.0147,0.28,-2.66 (inactive)
Cc1ccc(/C=C/C=O)cc1,-0.0082,-0.872,-0.0083,0.698,-0.186,-0.245,0.843,-0.709,0.0368,-1.19 (inactive)
COc1cc2c(cc1O)C=[N+](Cc1cc3c(cc1Br)OCO3)CC2,-0.954,-1.07,-0.626,-2.07,-0.174,-0.659,-0.784,-0.553,0.248,0.807 (inactive)
O=C1[C@H]2C=C(Br)[C@H](C[C@@H]2OCCCCCCO)[C@@]12CO2,-0.847,-1.57,-0.191,-1.94,-0.266,0.263,-0.363,-0.406,-2.03,0.364 (inactive)
CN1C(=O)C2C=CC(C(O)C=Cc3ccc([N+](=O)[O-])cc3)N(Nc3ccccc3)C2C1=O (stereo not given),1.26,1.24,0.198,1.01,1.1,0.028,0.509,0.637,0.289,-1.02 (inactive)
O=C1O[C@H](c2ccccc2)[C@H](c2ccccc2)N2[C@H]1[C@@H](C(=O)NC[C@H](O)c1ccccc1)[C@]1(C(=O)Nc3ccccc31)[C@H]2c1ccc(O)cc1,0.885,0.973,0.223,0.141,1.22,1.71,-0.236,0.947,0.39,0.363 (inactive)
C#CCOc1ccc(C[C@@H](C(=O)OC)N(CC#C)[C@@H](/C=C/C2CC2)[C@H](O)Cc2ccccc2)cc1,0.135,-0.438,0.0472,-0.651,0.24,-0.768,2.32,0.22,-1.34,-0.497 (inactive)
COCCOC(=O)N1C(=O)[C@@]2(c3cc(C#CC4(O)CCCCCC4)ccc31)[C@H](C(=O)Nc1nc3ccccc3s1)[C@H]1C(=O)O[C@H](c3ccccc3)[C@H](c3ccccc3)N1[C@@H]2c1ccc(OCCO)cc1,0.553,1.16,-0.0405,0.801,1.12,1.58,-2.51,1.22,0.924,-3.29 (inactive)
COCCCNC(=O)[C@@]1(Sc2ccc(C)cc2)CC(=O)N(Cc2ccccc2Cl)[C@@H]1c1ccc(CO)cc1,0.225,1.12,0.215,0.833,1.35,1.24,-0.689,1.13,0.966,1.14 (inactive)
COCC(=C=CC[C@@H](O)c1ccc(OCCO)cc1)C[C@@H](O)c1ccccn1,2.32,-0.14,0.359,0.792,0.979,0.249,0.0965,0.517,0.643,-0.501 (inactive)
CC(C)C(=C=CC[C@H](O)c1ccc(CO)o1)CCO,0.748,0.679,0.217,0.0411,1.01,0.489,-0.589,1.37,0.383,-0.751 (inactive)
COc1ccc(C#Cc2ccc3c(c2)[C@]2(C(=O)N3)[C@H](c3ccc(O)cc3)N3[C@H](c4ccccc4)[C@H](c4ccccc4)OC(=O)[C@H]3[C@@H]2C(=O)N2CCc3cc(OC)c(OC)cc3C2)cc1,0.645,1.19,0.174,0.933,1.15,1.36,-0.577,1.12,0.384,-0.798 (inactive)
Cc1ccc(S[C@]2(C(=O)O)CC(=O)N(C(C)C)[C@@H]2c2ccc(CO)cc2)cc1,0.715,-0.386,0.104,-0.307,0.0281,-0.129,-0.233,-0.0075,0.557,0.568 (inactive)

SMILES,composite z-score [1],composite z-score [2],composite z-score [3],composite z-score [4],composite z-score [5],composite z-score [6],z-score [7],composite z-score [8],composite z-score [9],z-score [10]
CCCCC(=C=CC[C@@H](O)c1cccc(OCCO)c1)C[C@@H](O)c1ccccn1,2.56,0.873,-0.204,0.837,1.31,0.605,0.0206,1.2,0.26,0.0494 (inactive)
[N-]=[N+]=NCc1ccccc1C[C@@]1(C(=O)NCC(O)CO)N=C(c2ccc(OCCCO)cc2)O[C@@H]1c1ccccc1 (stereo not given in full),1.86,0.0034,-0.225,-0.513,0.602,-0.287,0.663,-1.7,0.276,-1.69 (inactive)
COc1cc(CO)cc(I)c1O[C@H]1C=C(C(=O)NCCO)C[C@@H](N(C(=O)c2cc3ccccc3oc2=O)C2CCCCCC2)[C@@H]1O,0.0786,-0.832,-0.314,0.138,0.625,1.32,-1.79,0.803,0.972,0.93 (inactive)
CCCCN1CC=CC23O[C@@H]4/C=C\CCCOC(=O)C4[C@H]2C(=O)N(CCCCCO)[C@@H]3C1=O (stereo not given in full),0.688,-1.02,1.31,-0.918,-0.803,-0.573,0.897,-1.12,-0.595,0.686 (inactive)
COCC(=C=CC[C@H](O)c1cccc(OCCO)c1)CCO,-0.115,0.0665,-0.0436,-0.535,1.32,0.131,-0.0195,1.48,-0.262,0.415 (inactive)
C=CCN1C(=O)[C@]2(Cc3ccccc3)N=C(c3ccc(OCCCO)cc3)O[C@@H]2c2ccccc21,3.16,1.2,0.145,0.548,1.37,1.56,1.59,0.816,0.663,-6.95 (inactive)
O=C1O[C@@H](c2ccccc2)[C@@H](c2ccccc2)N2[C@@H](c3ccc(OCCO)cc3)[C@]3(C(=O)Nc4ccc(C#CC5=CCCCC5)cc43)[C@@H](C(=O)N3CCCCCCC3)[C@H]12,1.41,1.23,1.55,0.772,1.39,1.09,-1.02,1.55,1.46,-1.13 (inactive)
C[N+](C)(C)CCCCCCNC(=O)[C@H]1C[C@H]2C(=O)N[C@@H](Cc3ccccc3)C(=O)N2[C@H]1c1cccc(OCCO)c1,0.357,0.69,0.118,0.22,1.16,1.83,-0.585,1.4,-0.046,0.0538 (inactive)
O=C(NCCN1CCOCC1)[C@@H]1c2ccccc2C(=O)N(Cc2cc(C(F)(F)F)cc(C(F)(F)F)c2)[C@H]1c1ccc(CO)cc1,0.537,-0.137,0.31,-0.487,-0.48,-0.879,2.57,-0.75,0.4,-0.372 (inactive)
C=CC[C@]1(C(N)=O)N=C(c2ccc(OCCCO)cc2)O[C@H]1c1ccccc1,1.3,1.08,0.784,0.691,0.482,0.17,-0.852,-0.664,0.417,0.004 (inactive)
CCOc1ccc(N2C(=O)CSC2c2cccc([N+](=O)[O-])c2)cc1 (stereo not given),0.798,0.636,0.65,0.71,0.0936,0.176,0.56,-0.157,1.09,0.8 (inactive)
COC(=O)[C@H](Cc1ccccc1)N[C@H](/C=C/C1CC1)[C@@H](O)Cc1ccccc1,-0.174,-0.688,-0.295,-1.05,0.395,0.123,-0.0444,-0.0264,0.0999,0.723 (inactive)
O=C1C2C=CC(C(O)C=Cc3ccc([N+](=O)[O-])cc3)N(n3cnnc3)C2C(=O)N1Cc1ccccc1 (stereo not given),1.88,1.06,0.376,0.699,1.16,-0.0745,-0.772,-0.0293,0.941,0.872 (inactive)
OCCCC1=CC(C2CC2)N(Cc2cccc(OC(F)(F)F)c2)CC1 (stereo not given),-0.103,-0.208,0.227,-2.53,-0.306,-0.338,0.00271,0.32,-0.0444,0.382 (inactive)
CC(C)[Si](C#CCCCC#N)(Oc1ccccc1Br)C(C)C,0.259,0.725,0.3,0.709,0.269,0.223,-0.0477,0.55,0.327,-0.277 (inactive)
CC(CO)N1C(=O)[C@@H]2C3C(=O)OCCC/C=C\[C@H]3OC23C=CCN(CCN2CCOCC2)C(=O)[C@@H]13 (stereo not given in full),0.537,-0.624,-0.181,-1.1,0.205,0.186,1.08,0.376,-0.169,-0.523 (inactive)
CC(C)CCC[C@@H](C)[C@H]1CC[C@@]2(C)C3=C(CC[C@]12C)[C@@]1(C)CC[C@H](OC(=O)c2ccc(C(F)(F)F)nc2)C(C)(C)C1CC3 (stereo not given in full),0.38,0.763,0.251,0.723,0.599,0.695,0.425,0.666,0.231,-1.41 (inactive)
